Source: ChEMBL document CHEMBL3988442, “University of Dundee, Small-Polar-MMV Screening Library” (2021)

species on record: Homo sapiens; assay: To identify inhibition of the IFN signalling (Jak-Stat) pathway via expression of an eGFP reporter gene under the control of an IFN-stimulated response element (ISRE) containing MxA promoter.; assay type: functional; design: scale not given: direction of the effect not stated beside the values; details: 30 µM

Row | SMILES | Percent Effect
1 | O=C(c1cnccn1)N1CCOCC2(CCN(C3CCOCC3)C2)C1 (stereo not given) | -1.42%
2 | CC(C)OCc1ncn2c1CN(Cc1cccs1)CCC2 | 12.4%
3 | O=C(CCN1CCC(C(=O)c2cc(F)ccc2F)CC1)NC1CC1 | 16.9%
4 | CCCC(NC(=O)c1cc(C)ccc1C)c1nnn[nH]1 (stereo not given) | 12.3%
5 | Cc1ncc(CNC(=O)CCOc2ccccc2)c(C2CCCN2C)n1 (stereo not given) | 12.3%
6 | CCCc1noc(CCC(=O)N2CCCC2c2noc(C3CC3)n2)n1 (stereo not given) | 12%
7 | CCn1ccnc1CN1CCN(CCOc2ccccc2OC)CC1 | 7.16%
8 | COc1ccc(CN2CCn3cc(CN4CCCCC4)nc3C2)cc1 | -6.42%
9 | N#CC1(C(=O)N2CCN(Cc3ccon3)CC2)CCC1 | 23.8%
10 | CN1CCOC(CNCc2coc(-c3ccccc3)n2)C1 (stereo not given) | 24.4%
11 | O=C(C1=CC2(CCNCC2)c2ccccc21)N1CCCC1 | -19.8%
12 | COc1ccc(CCN2CCCC2Cn2nc(C)nc2C)cc1 (stereo not given) | 26.4%
13 | Cc1ccc(NC(=O)NCCCc2n[nH]c(N)c2C#N)cc1 | 13.3%
14 | Cc1cc(C)cc(NC(=O)CN2CCCC(n3cncn3)C2)c1 (stereo not given) | 3.59%
15 | CC(CNc1cncc(-n2cccn2)n1)N(C)c1ccccc1 (stereo not given) | 51.6%
16 | CCC(C)(C)NC(=O)CN(C)C(c1cccc(F)c1)c1ccccn1 (stereo not given) | 36.6%
17 | O=C(C1CCOCC1)N1CCC2(CC1)CC(Oc1ccccc1)CO2 (stereo not given) | 14.1%
18 | CCOc1cc(C(=O)N2CCCC(c3noc(C)n3)C2)ccn1 (stereo not given) | -18.5%
19 | O=C1[C@@H]2CCN(Cc3ccoc3)C[C@@H]2OCCN1Cc1cccnc1 | -11.6%
20 | Cc1cc(C)n(CC2CCCN2C(=O)CCCc2ccccn2)n1 (stereo not given) | 16.9%

Row | SMILES | Percent Effect
21 | O=C(Nc1nc2c(s1)CCC2)c1cccnc1N1CCOCC1 | 2.75%
22 | Cc1ncsc1C(=O)NC1CCN(Cc2cccnc2)CC1 | 15.2%
23 | CCN1CCN(c2ncc(-c3cc(C)no3)c(-c3ccc(C)s3)n2)CC1 | -6.45%
24 | COc1ccc(C2CCCN2C(=O)NCCNc2ncccn2)cc1 (stereo not given) | 16.6%
25 | COCCN1C(=O)C[C@H]2[C@H]1CCN2Cc1ccc(OC)cc1 | 17.5%
26 | O=C(NCCc1cccs1)[C@H]1CO[C@H]2CCNC[C@H]2C1 | 12.4%
27 | Cc1cnn(CCNCc2ccc(OCc3csc(C)n3)cc2)c1 | 11.2%
28 | O=C(CN1CCCC(O)C1)NC(=O)NCc1cccs1 (stereo not given) | 15.4%
29 | Cc1cc(C[S+]([O-])CC(=O)Nc2c(C)cccc2C)no1 (stereo not given) | 5.44%
30 | COCCN1CCC2(CC1)CC(COC)N(c1ncccn1)C2 (stereo not given) | -6.06%
31 | Cc1noc([C@H]2C[C@H]3OCC[C@H]3N(S(=O)(=O)C3CC3)C2)n1 | 3.43%
32 | O=C(Cc1cccc(F)c1)NCCNCc1ccco1 | 34.8%
33 | CC(=O)Nc1cccc(C(=O)Nc2cnc3n2CCCC3)c1 | 17.5%
34 | Cc1nc(C)n(CC2CCCN2CC(=O)NCc2ccco2)n1 (stereo not given) | 6.45%
35 | O=C(c1n[nH]c2ccccc12)N1CCCC1c1noc(C2CC2)n1 (stereo not given) | -4.43%
36 | Cn1cc(N2CCCC(NCc3cccc4c3OCCCO4)C2)cn1 (stereo not given) | 3.65%
37 | CC(C)c1noc(C(C)N2CCN(CCN3CCCC3=O)CC2)n1 (stereo not given) | 9.64%
38 | Cc1cc(S(=O)(=O)N2CCCc3ccc(F)cc32)sc1C(=O)O | 12.6%
39 | Cc1nc(C2CCCN2CCCNS(C)(=O)=O)no1 (stereo not given) | -7.41%
40 | Cc1ncsc1CN1CC[C@H]2OCC[C@@]2(C(=O)NC(C)C)C1 | 30.1%

target: T1, Tyrosyl-tRNA synthetase, putative (Trypanosoma cruzi (strain CL Brener)) (UniProt Q4DSP6); assay: Trypanosoma cruzi tyrosyl tRNA synthetase (TcYRS) _High Tyrosine SOP; assay type: functional; design: scale not given: in the data most compounds retested in dose-response had high values; details: 30 µM
T1 sequence (whole entry): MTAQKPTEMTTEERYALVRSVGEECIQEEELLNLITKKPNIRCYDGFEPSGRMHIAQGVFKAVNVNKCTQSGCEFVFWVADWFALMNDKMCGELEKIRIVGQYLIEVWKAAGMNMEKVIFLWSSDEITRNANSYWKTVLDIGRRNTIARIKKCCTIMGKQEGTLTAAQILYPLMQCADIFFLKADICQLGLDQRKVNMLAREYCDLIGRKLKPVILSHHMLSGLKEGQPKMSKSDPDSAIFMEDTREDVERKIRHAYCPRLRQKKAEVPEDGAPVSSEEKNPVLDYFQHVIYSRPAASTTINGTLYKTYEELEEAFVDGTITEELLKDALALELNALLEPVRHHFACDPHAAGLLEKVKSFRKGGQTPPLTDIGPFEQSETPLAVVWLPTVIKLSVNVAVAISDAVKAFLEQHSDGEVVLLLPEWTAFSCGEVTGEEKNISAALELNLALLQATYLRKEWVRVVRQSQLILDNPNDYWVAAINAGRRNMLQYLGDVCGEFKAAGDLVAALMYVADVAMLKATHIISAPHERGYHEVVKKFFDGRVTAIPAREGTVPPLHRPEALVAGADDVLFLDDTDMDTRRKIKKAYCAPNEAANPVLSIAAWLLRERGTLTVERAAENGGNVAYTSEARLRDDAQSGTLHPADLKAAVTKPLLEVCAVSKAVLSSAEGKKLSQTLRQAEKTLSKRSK

Row | SMILES | Percent Effect
41 | O=C(c1cnccn1)N1CCOCC2(CCN(C3CCOCC3)C2)C1 (stereo not given) | 8.47%
42 | CC(C)OCc1ncn2c1CN(Cc1cccs1)CCC2 | -2.16%
43 | O=C(CCN1CCC(C(=O)c2cc(F)ccc2F)CC1)NC1CC1 | 3.19%
44 | CCCC(NC(=O)c1cc(C)ccc1C)c1nnn[nH]1 (stereo not given) | 6.01%
45 | Cc1ncc(CNC(=O)CCOc2ccccc2)c(C2CCCN2C)n1 (stereo not given) | 1.07%
46 | CCCc1noc(CCC(=O)N2CCCC2c2noc(C3CC3)n2)n1 (stereo not given) | 1.48%
47 | CCn1ccnc1CN1CCN(CCOc2ccccc2OC)CC1 | 0.49%
48 | COc1ccc(CN2CCn3cc(CN4CCCCC4)nc3C2)cc1 | 3.17%
49 | N#CC1(C(=O)N2CCN(Cc3ccon3)CC2)CCC1 | 0.493%
50 | CN1CCOC(CNCc2coc(-c3ccccc3)n2)C1 (stereo not given) | 6.4%
51 | O=C(C1=CC2(CCNCC2)c2ccccc21)N1CCCC1 | -3.12%
52 | COc1ccc(CCN2CCCC2Cn2nc(C)nc2C)cc1 (stereo not given) | 6.4%
53 | Cc1ccc(NC(=O)NCCCc2n[nH]c(N)c2C#N)cc1 | 5.42%
54 | Cc1cc(C)cc(NC(=O)CN2CCCC(n3cncn3)C2)c1 (stereo not given) | 2.97%
55 | CC(CNc1cncc(-n2cccn2)n1)N(C)c1ccccc1 (stereo not given) | 0.971%
56 | CCC(C)(C)NC(=O)CN(C)C(c1cccc(F)c1)c1ccccn1 (stereo not given) | 5.83%
57 | O=C(C1CCOCC1)N1CCC2(CC1)CC(Oc1ccccc1)CO2 (stereo not given) | 6.25%
58 | CCOc1cc(C(=O)N2CCCC(c3noc(C)n3)C2)ccn1 (stereo not given) | 5.42%
59 | O=C1[C@@H]2CCN(Cc3ccoc3)C[C@@H]2OCCN1Cc1cccnc1 | 4.25%
60 | Cc1cc(C)n(CC2CCCN2C(=O)CCCc2ccccn2)n1 (stereo not given) | 1.47%

Row | SMILES | Percent Effect
61 | O=C(Nc1nc2c(s1)CCC2)c1cccnc1N1CCOCC1 | 0%
62 | Cc1ncsc1C(=O)NC1CCN(Cc2cccnc2)CC1 | 6.8%
63 | CCN1CCN(c2ncc(-c3cc(C)no3)c(-c3ccc(C)s3)n2)CC1 | 6.45%
64 | COc1ccc(C2CCCN2C(=O)NCCNc2ncccn2)cc1 (stereo not given) | 5.38%
65 | COCCN1C(=O)C[C@H]2[C@H]1CCN2Cc1ccc(OC)cc1 | 3.19%
66 | O=C(NCCc1cccs1)[C@H]1CO[C@H]2CCNC[C@H]2C1 | 1.08%
67 | Cc1cnn(CCNCc2ccc(OCc3csc(C)n3)cc2)c1 | 3.83%
68 | O=C(CN1CCCC(O)C1)NC(=O)NCc1cccs1 (stereo not given) | 3.19%
69 | Cc1cc(C[S+]([O-])CC(=O)Nc2c(C)cccc2C)no1 (stereo not given) | 8.74%
70 | COCCN1CCC2(CC1)CC(COC)N(c1ncccn1)C2 (stereo not given) | 3.23%
71 | Cc1noc([C@H]2C[C@H]3OCC[C@H]3N(S(=O)(=O)C3CC3)C2)n1 | 9.38%
72 | O=C(Cc1cccc(F)c1)NCCNCc1ccco1 | 3.88%
73 | CC(=O)Nc1cccc(C(=O)Nc2cnc3n2CCCC3)c1 | 4.21%
74 | Cc1nc(C)n(CC2CCCN2CC(=O)NCc2ccco2)n1 (stereo not given) | 1.07%
75 | O=C(c1n[nH]c2ccccc12)N1CCCC1c1noc(C2CC2)n1 (stereo not given) | 4.43%
76 | Cn1cc(N2CCCC(NCc3cccc4c3OCCCO4)C2)cn1 (stereo not given) | 7.39%
77 | CC(C)c1noc(C(C)N2CCN(CCN3CCCC3=O)CC2)n1 (stereo not given) | 1.48%
78 | Cc1cc(S(=O)(=O)N2CCCc3ccc(F)cc32)sc1C(=O)O | -23.5%
79 | Cc1nc(C2CCCN2CCCNS(C)(=O)=O)no1 (stereo not given) | 4.41%
80 | Cc1ncsc1CN1CC[C@H]2OCC[C@@]2(C(=O)NC(C)C)C1 | -1.06%
